The full ranking holds about 25,000 sequences; the median of “ln(normalized median fluorescence intensity)” is about 6.7, and the highest 2% start at about 10. Only a selection was taken, and the highest values are over-represented in it overall.

The results in this text go back to the supplement of paper PMC11417369.

The assay has as its system PfHDP1 homeodomain (GST-tagged). The assay is described as follows: gcPBM binding intensity (ln(normalized median fluorescence intensity)); higher = stronger DNA binding. The gist of the method:
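Probes on an Agilent 4 × 180k array were primer-extended, double-stranded and 36 bp long, taken from intergenic genomic regions, with negative controls added. GST-tagged P. falciparum DNA-binding domains from E. coli, about 25 μg on average, were applied to the array for 1 h in 1× PBS containing 1% milk, 0.2 mg/ml BSA, 0.5% salmon testes DNA and 0.03% Triton X-100. Binding intensity, obtained after Alexa488 anti-GST antibody detection and a 488 nm scan, is the highest Masliner-normalised natural-log median intensity across replicate spots of either probe orientation.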
TAATATTTTAATTGTGTGCACATTAATATTATAAAA: the “gcPBM binding intensity (ln)” value was 10.3.
On to “AAAAAAAAAAAAAAAGGTACAGTAAAAAATTCCTCT [XGTACX_site5947]”, for which the “gcPBM binding intensity (ln)” value came to 6.46.
As for ATGATATACTTGAGTGTGCACAAACTATTACTTACA, the figure is 11; as for “AAAAAATTAATAAAAACACACAAAAAAAATAAACAA [CACACA_site1907]”, 6.94.
As for “AAAATTATAAATCTTGCACACAAAAAAAATAATAAA [CACACA_site8771]”, the “gcPBM binding intensity (ln)” value is 8.27.
The same measure for “AGACACGTATACGATGCACACGTATGCTTTATATAT [CACACA_site9363]”: 8.32; for “CATTTGCCCAGGCACACACACATAAAAAGAAAAATA [CACACA_site356]”: 6.34.
On to “AAAATATAATATATTGCACACAAAAAGTGAATTATT [CACACA_site8489]”, for which the “gcPBM binding intensity (ln)” value turned out to be 10.6.
The same measure for “TATATTATTAATTAAGCACACATTATTTTTATAATA [CACACA_site3982]”: 6.37; for “AAGGTGGGAAAAAATAGTACACAACAAAAATGTATG [XGTACX_site8741]”: 6.64.
As for “ATTAAAAAAATATAAACACACAAAAAAAAAATATAC [CACACA_site1100]”, the “gcPBM binding intensity (ln)” value was 7.06.
The same measure for “GTGTATTTTGTGCGCACACACATGCAAAAAGAAATA [CACACA_site6660]”: 9.54; for “TTTTTTTTTTTTTTTGTGCACAATTATTTCAATTTT [GTGCAC_site9884]”: 10.2; for “ATAATATTATACTTTGCACACATCTGAAATGACATA [CACACA_site3952]”: 10.4.
As for “GCTAAAAGTATATGCACACACATATATATGCACATA [CACACA_site1635]”, the figure is 11.
As to “ATATATATATATATATGTACATATTTATATTGTAAA [XGTACX_site8878]”, the “gcPBM binding intensity (ln)” value amounted to 9.35.
The same measure for “ATTAATAATGAGTTATGTACATACATATTTTAAGAT [XGTACX_site7543]”: 6.75; for “AATATATATGGACATGCATGGACATAATAATCTATT [TGCATGCA_site838]”: 6.47.
Turning to “ATGATAATTATTAAGGGTACATAAAAATATATCTAT [XGTACX_site8969]”, the “gcPBM binding intensity (ln)” value was determined as 6.36.
As for “TATGAATATTGCATGTGTACCTATTATCCTTTTAAA [XGTACX_site4311]”, the figure is 6.95; as for “ATTAAAAATTATATTTTATAAAAATTAAAAGAAATA [CACACA_negctrl_site65]”, 6.47.
The same measure for “TCCAAAATATCCTTCACACACGAACAGTTTCATTTA [CACACA_site5511]”: 6.49; for “CAACTAACATATATTCAACACACATATACCTTCAAC [CACACA_site8988]”: 6.43; for “TAGATAAAATGAACATGTACTCATCTTAATATATAT [XGTACX_site34]”: 6.23.
In the case of “AATTATATAAGCCACGCATGTGTGCATAAAAATACA [TGCATGCA_site114]”, the “gcPBM binding intensity (ln)” value turned out to be 10.9.
The same measure for “AATATAATAATATTTTGTACATATCCTATGTATGAG [XGTACX_site8601]”: 6.5; for “TTATAAAAATAATATCGTACAAATGACATAGATGAA [XGTACX_site2570]”: 6.6.
For the sequence “TTTTTTTTGTTCATTGTGCACATTGCTTGCATGGAA [GTGCAC_site9693]”, the “gcPBM binding intensity (ln)” value stood at 10.8.
As for “AACGGGGGTAGTTTTATGCACACGTTTATTAATGCT [CACACA_site3173]”, the figure is 9.56; as for “GCACACATATAATTAAACATATATTTGTATTATTTT [GTGCAC_negctrl_site327]”, 6.5; as for “CATACCCATAAACACACACACATATATACCTATATA [CACACA_site4745]”, 6.87.
The same measure for “TACACATAATATAATGCATGTGTGATGTATGTTTAA [TGCATGCA_site697]”: 6.56; for “TTGTGGATTTTGTGCGCACACACATGCAAAAAGAAA [CACACA_site1147]”: 9.58; for “AAAAAAAAAAAAAGCACACACACATATGTGTATATA [CACACA_site8225]”: 6.86.
As for “AATATAATATAATGCACACATAAAACAAAAAAAAAA [CACACA_site3012]”, the figure is 10.2.
Consider “TTTTTGAGTGCACATACACACAGACATACATTTAAA [CACACA_site5813]”, for which the “gcPBM binding intensity (ln)” value stood at 10.4.
In the case of “ATAAAAATATTGTCTAGTACATATTTATAATAAAAA [XGTACX_site7523]”, the “gcPBM binding intensity (ln)” value is 6.54.
As for “TACTTTCAAAAGATCACACATATATATATATATATA [CACACA_site5630]”, the figure is 9.53; as for “GTACTTGTATTATGCACACATATAATTAAACATATA [CACACA_site3312]”, 10.1.
With “TAATATTCAATTATACGTACACATATATATATATAT [XGTACX_site4245]”, the “gcPBM binding intensity (ln)” value was determined as 9.22.
“TTATGGAAAAATATAACACACAATGATTTTTTATAA [CACACA_site1831]”: the “gcPBM binding intensity (ln)” value is 6.33.
Regarding “TTTTTTTTTATGTGCACACAAAAGATGCTTATATTT [CACACA_site2348]”, the “gcPBM binding intensity (ln)” value came to 11.2.
The same measure for “ATATATATATATAATGCACACATTATGAATTATGTA [CACACA_site3384]”: 10.8; for “AATTTAATATAATGCACACATAAAAAAAAAAAAAAA [CACACA_site123]”: 10.5; for “ATTGAATTCCAACTGGTGCACCAGTAAGATTGAAAA [GTGCAC_site9895]”: 10.1.
As for “GACTCATTAAGGATTATTCCTAATGATCAAAAGAAC [CACACA_negctrl_site515]”, the “gcPBM binding intensity (ln)” value came to 6.54.
The same measure for “GATGATTCAATTTATGCACACTAAAAATTAATTATA [CACACA_site4308]”: 10.1; for “TATAAAATAAATTGTGCACACATATTTATAAATATG [CACACA_site2330]”: 10.5; for “GTATGTTTGTTATGCACACAAATGCATCTTATTTCC [CACACA_site2690]”: 10.8.
As for “TTGTTCTAATATATTGCACACGTAAAAATATAGGTA [CACACA_site8195]”, the figure is 10.1.
As for “TATTATAAAATATACACATGCAAAAACAAAATTTAC [TGCATGCA_site1051]”, the figure is 7.03; as for “CCCACATAAAAAAATAAACACACATATGTATATATA [CACACA_site9040]”, 7.07; as for “ATACATAAAATTAAAACACACATTTGATTAAATACG [CACACA_site7088]”, 6.6.
In the case of “AATATTATTATTATTACACACACAATTATATTTACC [CACACA_site8061]”, the “gcPBM binding intensity (ln)” value came to 6.61.
The same measure for “ATGAGTGCACAAATATATATATATATATATATATAT [CACACA_negctrl_site404]”: 10.7; for “CTTATGTGCATACCTACACACTTACCTATATTTATA [CACACA_site7411]”: 9.67; for “AAAAGATAATTATGCACACACACACCCCCACCCAAC [CACACA_site2570]”: 10.5.
The same measure for “AATATAATATAATGCACACATAAACAAAAAAAAAAA [CACACA_site783]”: 10.5.
As for “ATATATATATTAAAGGTGCACAAATAAATATATACA [GTGCAC_site9532]”, the “gcPBM binding intensity (ln)” value was 9.88.
